# Test results reported in PubChem BioAssay AID624252 (National Center for Advancing Translational Sciences (NCATS), 2012).
# This is one part of the list. Results filed as inconclusive are left out. Active and inactive are the calls of the source. Calls come from the whole dose curve; as a rule, active = well fitted cell-killing curve with a large enough effect; inconclusive = small, poorly fitted or top-dose-only effect; inactive = flat fitted curve, though single readings scatter.
# Experiment: qHTS screen for small molecules that inhibit ELG1-dependent DNA repair: Hit Confirmation with Unstimulated Viability Assay;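 note: compound exposure lasted 16 hours before reading; nearly all actives have a fitted effect of over 55% in size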
# Conditions: cell viability counter-screen, luminescence; series mostly up to 45.9 µM; activity change, negative = loss of viability: at the top concentration
# Excerpt: Cancer cells divide rapidly compared to normal cells in the body. During cell division, cancer cells need to duplicate their genome by DNA replication. The failure of genome duplication leads to cancer cells' death. Therefore, inhibitors of DNA replication could specifically kill cancer cells. Based on this concept, many chemotherapeutic agents were developed and have been used to treat cancer patients. However, there are a limited number of agents available in the clinical setting, and some of those that do exist have low efficacy and severe side effects. Therefore, if we can find the compounds that effectively block DNA replication either by directly damaging DNA or by inhibiting other cellular mechanisms, the options for cancer treatment will be broadened. With this in mind, we developed a quantitative high-throughput ELG1-luciferase reporter gene assay. Small molecules that specifically block ELG1 function in response to DNA damage can be identified by monitoring the suppression of luciferase activity. Since ELG1 defines a pathway for repairing DNA damage, agents blocking ELG1 function can be used to sensitize cancer cells to chemotherapeutic agents whose mechanism of action involves the induction of DNA damage.
# NIH Molecular Libraries Probe Production Network [MLPCN]
# NIH Chemical Genomics Center [NCGC]
# Assay Provider: Kyungjae Myung, NHGRI, NIH
# For genotoxicity screening, 2,000 cells in 4 uL/well were dispensed into white, solid-bottom 1536-well plates using a solenoid-based dispenser. 23 nL compound or DMSO vehicle were added by a pin tool, the plates were incubated 16 hr at 37 °C and 5% CO2. 5 ul ONE-Glo (Promega) was then added to each plate and following a 30 min incubation at room temperature, luciferase activity was quantified on a ViewLux CCD-based plate reader.
# % is set by controls: 0 for no effect and ±100 for the full control effect; potency is the fitted concentration of half-maximal effect.
SMILES,"activity change, negative = loss of viability",Potency
Cc1ccc(Nc2nc(N3CCOCC3)nc(N3CCOCC3)n2)cc1Cl,-6.73% (inactive),–
CN(CC1CCCO1)S(=O)(=O)c1ccc(C(=O)Nc2ccc(F)cc2)cc1 (stereo not given),-7.82% (inactive),–
CCc1ccc(N(CC)c2ncnc3nc[nH]c23)cc1,-6.97% (inactive),–
CC(=O)N1CCc2cc(Br)cc(S(=O)(=O)CCC(=O)Nc3c(C)n(C)n(-c4ccccc4)c3=O)c21,-1.72% (inactive),–
COc1ccc(NC(=O)C2CCC(CNc3c(N4CCCCC4)c(=O)c3=O)CC2)c(OC)c1 (stereo not given),–,25 µM (active)
COc1ccc(-c2nn(-c3ccccc3)cc2/C=C\C(=O)N2CCOCC2)cc1[N+](=O)[O-],6.03% (inactive),–
O=C(Nn1c(SCc2ccc([N+](=O)[O-])cc2)nc2ccccc2c1=O)c1ccc(F)cc1,-4.1% (inactive),–
Cc1ccccc1NC(=O)CSc1nc2ccc(Nc3nc(N4CCOCC4)nc(N4CCOCC4)n3)cc2s1,-11.1% (inactive),–
CC(=O)c1c(C)n(-c2ccc(C)cc2)c2ccc(O)cc12,-1.71% (inactive),–
CN(C)c1ccnc2sc3c(=O)n(Cc4ccccc4)cnc3c12,-1.4% (inactive),–
CS(=O)c1ccc(/C=C2\C=Cc3ccccc32)cc1 (stereo not given),-2.21% (inactive),–
COc1ccc(-c2cc(C(=O)N(C)CC(=O)Nc3ccccc3Cl)c3ccccc3n2)cc1OC,-15.8% (inactive),–
Cc1nnc(N/N=C/c2ccccn2)[nH]c1=O,-9.82% (inactive),–
Cc1ccc(C)c(S(=O)(=O)N2CCN(c3ncnc4sccc34)CC2)c1,–,6.28 µM (active)
CC12CCC(C(=O)N3CCN(c4ncccn4)CC3)(c3nc4ccccc4nc31)C2(C)C (stereo not given),-9.41% (inactive),–
CS(=O)(=O)c1ccc2nc(NC(=O)C3CCCCC3)sc2c1,-2.4% (inactive),–
NC(=O)c1sc2nc3c(c(-c4ccccc4)c2c1N)CCC3,-9.78% (inactive),–
Nc1nnc(SCC(=O)Nc2ccc3nc(SCC(=O)Nc4ccccc4)sc3c2)s1,-15% (inactive),–
COc1ccc(NC(C)=O)cc1NC(=O)CN1CCN(C2c3ccccc3-c3ccccc32)CC1,-13.3% (inactive),–
OCCCNc1nccc(-c2cc(Nc3cccc(Cl)c3)ncn2)n1,–,9.97 µM (active)
